# Bioassay records (PubChem)
# FAS TE block: inhibitors of human fatty acid synthase thioesterase domain. P49327. recombinant FAS-TE, OMFH fluorogenic substrate, fluorescence endpoint. inhibition, % at 15 µM. 360,000 tested, 0.67% active. AID 602261;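 active = compounds whose normalised, plate-corrected inhibition of enzyme fluorescence in the single-dose primary screen is 50% or more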
# PLC-beta3 inh: blocks human PLC-beta3 enzyme activity; Q01970; Purified PLC-beta3, fluorogenic substrate, fluorescence; inhibition, % at 12.2 µM; 370,000 tested, 0.18% active; in the data active = inhibition above about 11%
# PLC-gamma1 inh: PLC-gamma1 (human) inhibition, primary screen; purified PLC-gamma1, fluorogenic substrate, fluorescence; inhibition, % at 12.2 µM; 370,000 tested, 0.84% active; AID 720700; in the data active = inhibition above about 9.5%
# Target sequence (P19174 whole entry, looked up): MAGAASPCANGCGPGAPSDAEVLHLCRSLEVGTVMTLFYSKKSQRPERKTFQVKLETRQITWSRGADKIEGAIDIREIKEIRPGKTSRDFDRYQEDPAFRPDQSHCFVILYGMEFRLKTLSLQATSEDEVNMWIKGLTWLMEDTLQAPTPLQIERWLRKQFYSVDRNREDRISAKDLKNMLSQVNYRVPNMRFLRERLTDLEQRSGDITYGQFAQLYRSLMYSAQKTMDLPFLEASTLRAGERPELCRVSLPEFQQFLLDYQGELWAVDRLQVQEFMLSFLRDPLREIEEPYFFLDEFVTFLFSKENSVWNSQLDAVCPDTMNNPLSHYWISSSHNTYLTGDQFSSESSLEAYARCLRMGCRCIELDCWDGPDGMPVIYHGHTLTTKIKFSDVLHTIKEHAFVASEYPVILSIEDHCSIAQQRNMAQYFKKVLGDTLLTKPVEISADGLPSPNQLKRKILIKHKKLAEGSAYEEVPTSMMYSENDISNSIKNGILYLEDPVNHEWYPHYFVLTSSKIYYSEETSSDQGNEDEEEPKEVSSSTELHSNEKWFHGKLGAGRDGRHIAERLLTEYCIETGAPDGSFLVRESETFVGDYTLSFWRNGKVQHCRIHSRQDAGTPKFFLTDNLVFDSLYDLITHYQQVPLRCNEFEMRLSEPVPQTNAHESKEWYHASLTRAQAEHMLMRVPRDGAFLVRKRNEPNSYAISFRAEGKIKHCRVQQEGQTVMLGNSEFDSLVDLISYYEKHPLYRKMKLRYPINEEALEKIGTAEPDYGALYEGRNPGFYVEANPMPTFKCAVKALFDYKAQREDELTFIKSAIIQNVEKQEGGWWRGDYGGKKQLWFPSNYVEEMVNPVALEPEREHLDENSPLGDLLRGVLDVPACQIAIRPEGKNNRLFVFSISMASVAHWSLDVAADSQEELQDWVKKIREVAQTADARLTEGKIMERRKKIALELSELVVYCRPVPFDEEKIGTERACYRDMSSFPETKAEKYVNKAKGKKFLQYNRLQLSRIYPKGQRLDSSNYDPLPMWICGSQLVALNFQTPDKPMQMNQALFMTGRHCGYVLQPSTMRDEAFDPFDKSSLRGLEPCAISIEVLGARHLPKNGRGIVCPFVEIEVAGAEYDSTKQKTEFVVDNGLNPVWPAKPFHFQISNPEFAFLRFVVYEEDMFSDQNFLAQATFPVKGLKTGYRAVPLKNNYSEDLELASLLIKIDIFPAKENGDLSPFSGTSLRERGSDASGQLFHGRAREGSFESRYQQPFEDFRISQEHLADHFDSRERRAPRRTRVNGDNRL
# H9c2 protect: myocardial damage modulation in H9c2 cells; H9c2 cardiomyocytes, H2O2 injury protection, ATPLite, 2 h; protection from H2O2 cell death, % at 20 µM; 360,000 tested, 0.63% active;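 active = compounds giving at least 50% protection of heart cells from peroxide-induced death in the single-dose screen, raw or plate-pattern-corrected value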
# Numbers stand for hits; n = inactive; x = no result shown. A selection: hits, their analogues and other compounds. The true share with any hit is near 2.2%.
SMILES,FAS TE block,PLC-beta3 inh,PLC-gamma1 inh,H9c2 protect
C=CCn1c(CNc2ccccc2)nnc1SCC(=O)N/N=C/c1ccc(O)cc1O,n,n,n,85
COc1ccc(NC(=O)C2CCCN(S(=O)(=O)c3ccccc3)C2)c(OC)c1 (stereo unspecified),n,n,12,n
S=C(NCCN1CCOCC1)N/N=C/c1cccs1,n,n,n,n
CC(C)(C)OC(=O)/C=C/[C@H](CCCCl)Sc1ccc(C(C)(C)C)cc1,x,n,n,x
COc1ccc(C(=O)Nc2ccc(S(=O)(=O)N3CCCCC3)cc2)cc1OC,n,n,n,n
CCCCCCCCCCCCN1[C@@H](CC(=O)O)c2cc(C(F)(F)F)ccc2S1(=O)=O,58,n,n,n
CC1CCCC(C)N1C(=O)COC(=O)c1n[nH]c(=O)c2ccccc12 (stereo unspecified),n,n,n,54
O=c1[nH]c2cc([N+](=O)[O-])ccc2c2ccccc12,n,n,n,65.1
CCOCCN1CCN(c2c(CC)c(C)nc3cc(-c4cc(OC)cc(OC)c4)nn23)CC1,n,n,n,73.3
O=C(Nc1ccc(Oc2ccccc2)cc1)c1csc([C@@H]2O[C@H](CO)[C@H](O)[C@H](O)[C@H]2O)n1,n,n,9.7,n
CCOC(=O)c1[nH]cnc1N=Nc1c(O)ccc2ccccc12,n,n,n,65
O=C(Nn1c(Cc2ccccc2)nc2ccccc2c1=O)c1c(O)c2cccc3c2n(c1=O)CCC3,n,n,n,n
COC(=O)[C@]12C=CCN1[C@@H](c1ccc(Cl)cc1)c1c(c3ccccc3n1S(=O)(=O)c1ccc(C)cc1)C2,x,n,n,x
CC(=O)Nc1cc(-c2cccc(C(=O)N(C)C)c2)cn2c(-c3ccc(C(C)=O)cc3)cnc12,n,n,n,55
Cc1ccc([N+](=O)[O-])cc1NC(=O)c1ccc(CSc2ccccc2)cc1,n,n,n,n
O=C(COc1ccccc1Cl)NNC(=O)Cn1[nH]c(=O)c2ccccc2c1=O,n,n,n,92
O=C(c1ccccc1)c1ccc2nc(N3CCN(C(=O)c4ccco4)CC3)c3nncn3c2c1,n,n,n,84
Cc1sc2nc(CSCC(=O)N(CCC#N)c3ccccc3)[nH]c(=O)c2c1C,n,n,n,64
CCN(CC)C(=O)CC[C@H]1CC[C@]2(CCCN(S(C)(=O)=O)C2)O1,x,n,n,x
COc1ccc(C(Nc2cc(C)ccn2)c2ccc3ccc(C)nc3c2O)cc1 (stereo unspecified),n,n,n,62
Cc1cccc(NC(c2ccc(C)s2)c2ccc3ccc(C)nc3c2O)n1 (stereo unspecified),n,n,n,91
CC(=O)c1ccc(C(=O)N2CCCC(CO)(Cc3ccccc3C)C2)s1 (stereo unspecified),n,n,n,n
C[C@@H]1CCCCO[C@H](CN(C)S(=O)(=O)c2cccs2)[C@@H](C)CN([C@H](C)CO)C(=O)c2cc(NC(=O)C3CCCCC3)ccc2O1,n,n,n,n
COC(=O)c1cc(NC(=O)c2cc3ccccc3o2)cc(C(=O)OC)c1,n,n,n,89
S=C(NCc1cccnc1)Nc1ccc(Cl)c(Cl)c1,n,n,n,n
SMILES,FAS TE block,PLC-beta3 inh,PLC-gamma1 inh,H9c2 protect
Cc1sc2nc(CSCC(=O)N(C)c3ccccc3)[nH]c(=O)c2c1C,n,n,n,66
CC(=O)Nc1cc(-c2ccccc2)cn2c(-c3cccc(C(C)=O)c3)cnc12,n,n,n,51
Cc1cc(=O)[nH]c(SCC(=O)Nc2ccc(F)c(F)c2)n1,x,n,n,x
CCOc1cc2[nH]c(=S)n(C3CC3)c(=O)c2cc1OCC,n,n,n,n
CCOC(=O)[C@@]12CCCC3=C1N(CCC3)C(=O)[C@H]2CC(=O)NCCCCc1ccccc1,x,n,n,x
Cc1ccc(C(=O)NCCONC(=O)c2ccc(C)cc2)cc1,n,n,n,n
COC(=O)[C@]12C[C@H](CC(=O)N3CCC(c4ccccc4)CC3)C(=O)N(CCC3=CCCCC3)C1=C[C@H](C(C)C)O[C@@H]2C1CC1,x,n,n,x
CNC(=O)/C(C#N)=C\c1cc(C)n(-c2ccc(N3CCOCC3)cc2)c1C,n,n,n,n
COc1ccc(C(CNC(=O)c2ccc(C)c(S(=O)(=O)N3CCOCC3)c2)N2CCCC2)cc1 (stereo unspecified),n,n,10,n
COc1cccc(/C=N/NC(=O)CNC(=O)C2COc3ccccc3O2)c1O (stereo unspecified),n,n,n,66.1
COc1ccc(OCC(=O)NCc2n[nH]c(=O)c3ccccc23)cc1,n,n,n,77.8
CN(C)CCN(Cc1ccccc1)C(c1ccnc2ccccc12)c1nnnn1-c1ccc2c(c1)OCCO2 (stereo unspecified),n,n,n,x
COc1ccc(-c2cc(C(=O)Nc3ccccc3O)c3ccccc3n2)cc1OC,n,n,n,n
Cn1nc(-c2ccccc2F)c2cc(C(=O)Nc3ccc4c(c3)OCCO4)sc21,n,n,n,55.5
COc1ccc2cc(C(=O)N3CCN(c4ccccc4OC)CC3)[nH]c2c1,n,n,n,n
COc1ccc(-c2nnc(NC(=O)c3ccc(F)cc3)o2)cc1,n,n,n,68
O=C(Nc1ccccc1)c1nc[nH]c1C(=O)NCCCCCCNC(=O)c1[nH]cnc1C(=O)Nc1ccccc1,n,n,n,97
Cc1ccnc(NC(c2ccsc2)c2ccc3ccc(C)nc3c2O)c1 (stereo unspecified),n,n,n,54
c1ccc(CCn2nnc(-c3ccc(N4CCOCC4)cc3)n2)cc1,x,n,n,x
CN(C)C(=O)/C=C\c1cn(-c2ccccc2)nc1-c1ccc2c(c1)OCCO2,n,n,n,52
Cc1ccc2ccc(C(Nc3ccccn3)c3ccccc3)c(O)c2n1 (stereo unspecified),n,n,n,88
COc1cc(/C=N/NC(=O)c2cc(-c3ccccc3)nc3ccccc23)ccc1O,n,n,n,n
O=C(Nc1nnc(-c2ccco2)o1)c1ccc2ccccc2c1,n,n,n,64
CCOC(=O)c1c(NC(=O)CSc2nnc(-c3ccco3)o2)sc(C(C)=O)c1C,n,n,n,n
O=C(O)c1cc(S(=O)(=O)N2CCCCC2)ccc1N1CCCC1,n,n,n,n
SMILES,FAS TE block,PLC-beta3 inh,PLC-gamma1 inh,H9c2 protect
CCOc1ccccc1Nc1nnc(SCc2nnc(-c3cc(OC)c(OC)c(OC)c3)o2)s1,n,n,n,68.2
Fc1ccc(-c2nc(-c3cccs3)no2)cc1,n,n,n,n
CNC(=O)C[C@H]1C(=O)N(C2CCCCC2)C[C@@H]1CSC,n,n,n,n
Cc1nn(-c2ccccc2)c(C)c1C(=O)OCC(=O)N1c2ccccc2NC(=O)C1(C)C,n,n,n,99
N#Cc1ccccc1S(=O)(=O)N1CCN(c2nc(-c3cccnc3)nc3ccccc23)CC1,n,n,n,83
O=C(Nc1nnc([C@@H]2C[C@H](O)[C@@H](CO)O2)s1)NC1CCCCC1,n,n,n,n
O=C(OCc1ccccc1C(F)(F)F)c1ccc(Br)c(S(=O)(=O)N2CCOCC2)c1,n,n,n,n
CCn1c(O)c(/C=N/N=C/c2ccccc2)c2ccc(C3=NNC(=O)CC3)cc21,n,n,n,76
C=CCn1c(SCC(=O)c2ccc(O)c(O)c2)nnc1-c1cccc(Cl)c1,n,n,n,54.6
CC(C)(C)C1=CC(CC(N)=O)(C(C)(C)C)OC1=O (stereo unspecified),x,n,n,x
COc1cccc(/C=N/NC(=O)C(=O)NCc2cccnc2)c1O,n,n,n,79.4
CC(C)N(C)c1ncnc2c1ncn2[C@H]1CN(CCN2CCOCC2)C[C@@H](CO)O1,n,n,n,n
O=c1oc2c(O)c(O)cc3c(=O)oc4c(O)c(O)cc1c4c23,84,x,x,n
CC(=O)Nc1cc(-c2ccccc2F)cn2c(-c3ccccc3)cnc12,n,n,n,n
COc1ccc(N(C(=O)c2cccc([N+](=O)[O-])c2)S(=O)(=O)c2cccs2)cc1,n,n,n,51
